In paper PMC5540273 (PLoS ONE, 2017):

Each molecule was assayed on KIT.
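Further: kd values determined as follow-up on hits from a single-replicate KINOMEscan panel screen.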

Compound	Kd [nM]
CC(=O)Nc1nc2cnc(Nc3cc(NC(=O)c4cccc(CCC#N)c4)ccc3C)nc2s1	> 10000
CC(C)(C)c1ccc(C(=O)Nc2cn3cc(-c4cccnc4)ccc3n2)cc1	320
Cc1cccc(-c2nc(-c3ccc(S(C)(=O)=O)cc3)sc2-c2ccnc(NCCc3ccccc3)c2)c1	120
COC(=O)c1c(-c2ccccc2)c2cc(OC)ccc2c(=O)n1Cc1ccccc1	170
O=C(Nc1ccccc1)Nc1cccc(Oc2ccc3nccn3n2)c1	0.94
COC(=O)c1c(-c2ccccc2)c2cc(C(=O)O)ccc2c(=O)n1Cc1ccccc1	100
Cn1ccc2ncnc(Oc3ccc(NC(=O)Nc4ccccc4)cc3)c21	0.6
Cc1ccc(C(=O)Nc2ccc(Nc3ccnc4cc(-c5ccccn5)ccc34)cc2O)cc1.Cl [GW440146]	2200

The molecules below were run on LCK.

Compound	Kd [nM]
Cc1ccccc1-n1cnc2c(N)ncnc21 [SKF-97510]	> 10000
COc1cc2nccc(Nc3ccc(NC(=O)c4ccc(C)cc4)c(O)c3)c2cc1OC.Cl [GW440132]	560
Cc1ccc(C(=O)Nc2ccc(Nc3ccnc4cc(-c5ccccn5)ccc34)cc2O)cc1.Cl [GW440146]	260

These molecules were tested on T1, LOK.
T1 construct: gene STK10

Compound	Kd [nM]
COc1cc2ncn(-c3cc(OCC4CCCO4)c(C(N)=O)s3)c2cc1OC (centres unmarked) [GSK204607]	100
Cn1ccc2ncnc(Oc3ccc(Nc4nc5ccccc5[nH]4)cc3)c21	200
Cn1ccc2ncnc(Oc3ccc(NC(=O)Nc4ccccc4)cc3)c21	280
